From article PMC4336329 (PLoS ONE, 2015)
Screen size: about 310,000 compounds; about 14,000 (4.5%) showed an effect of 50% or more. The effect is printed as a negative number. For the sample, strong results were picked, then their nearest neighbours and some compounds at random.

biological target: human ether-à-go-go-related gene (hERG) potassium channel (human, UniProt Q12809); assay: primary screen, population patch clamp on CHO cells stably expressing hERG; higher = less effect of the substance
Experimental: Briefly, Chinese hamster ovary (CHO) cells stably expressing the hERG channel were dislodged from tissue culture flasks and dispensed into PPC plates. […] During the recording, background leak currents were estimated by a 100 ms step to -80 mV from an initial holding potential of -70 mV and subtracted from the subsequent current measurement. The campaign was conducted in two phases using slight differences in recording protocol. In the first phase, the initial voltage pulse used a 100 ms step to -30 mV from a holding potential of -70 mV, a 2 s conditioning step to +25 mV, and a 2 s test step to -30 mV. During the second phase of the screen, the potential during the conditioning step was raised to +45 mV. In both phases of the campaign, a secondary voltage pulse was applied using the same parameters as the second phase initial pulse. The initial and secondary pulses were applied in the absence of compound, and upon application of 1 μM and 10 μM test concentrations. […]
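Further: peak tail current of the secondary pulse compared with the same well before compound.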

Sequence of human ether-à-go-go-related gene (hERG) potassium channel (Q12809 whole entry, looked up): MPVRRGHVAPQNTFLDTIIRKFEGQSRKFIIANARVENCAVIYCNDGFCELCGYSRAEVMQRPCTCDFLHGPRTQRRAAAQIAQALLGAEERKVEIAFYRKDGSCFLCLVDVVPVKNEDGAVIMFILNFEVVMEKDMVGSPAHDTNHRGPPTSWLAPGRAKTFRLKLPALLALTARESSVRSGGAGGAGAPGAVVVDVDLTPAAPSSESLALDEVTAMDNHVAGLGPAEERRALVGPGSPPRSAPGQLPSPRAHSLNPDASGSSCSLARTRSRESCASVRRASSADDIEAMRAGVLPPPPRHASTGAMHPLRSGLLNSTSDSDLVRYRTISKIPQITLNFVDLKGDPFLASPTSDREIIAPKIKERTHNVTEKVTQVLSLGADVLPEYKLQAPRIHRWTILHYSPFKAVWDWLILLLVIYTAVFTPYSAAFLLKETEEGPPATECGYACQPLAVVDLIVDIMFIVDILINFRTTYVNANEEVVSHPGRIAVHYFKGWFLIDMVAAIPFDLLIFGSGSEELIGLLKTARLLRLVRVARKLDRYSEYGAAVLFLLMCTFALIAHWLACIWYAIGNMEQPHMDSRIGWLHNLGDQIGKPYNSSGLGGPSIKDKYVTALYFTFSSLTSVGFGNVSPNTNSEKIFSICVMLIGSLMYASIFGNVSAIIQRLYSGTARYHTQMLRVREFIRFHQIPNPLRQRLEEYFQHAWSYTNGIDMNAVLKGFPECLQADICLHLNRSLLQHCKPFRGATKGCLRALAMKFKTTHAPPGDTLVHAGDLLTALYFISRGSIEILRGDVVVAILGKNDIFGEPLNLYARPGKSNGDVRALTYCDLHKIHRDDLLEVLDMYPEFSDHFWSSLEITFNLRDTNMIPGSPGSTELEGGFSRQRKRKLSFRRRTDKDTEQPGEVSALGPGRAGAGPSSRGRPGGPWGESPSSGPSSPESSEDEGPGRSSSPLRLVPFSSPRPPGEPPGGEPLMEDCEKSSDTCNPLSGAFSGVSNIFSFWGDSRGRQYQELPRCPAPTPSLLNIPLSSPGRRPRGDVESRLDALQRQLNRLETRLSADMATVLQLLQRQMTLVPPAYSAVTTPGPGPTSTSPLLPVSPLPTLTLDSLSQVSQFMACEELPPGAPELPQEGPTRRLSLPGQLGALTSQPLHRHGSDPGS

Structure (SMILES)	hERG current change (%, negative = inhibition) at 10uM [%]
Cc1cccc(OCC(=O)Nc2ccccc2N2CCCCC2)c1C	-21.9
CCc1ccc(-c2nc(C(N)=O)c3[nH]c(=O)n(-c4ccccc4OC)c3n2)cc1	-0.102
OCCC1CN(Cc2cccc(-n3cccn3)c2)CCN1Cc1ccccc1 (stereo not shown)	-44.8
CCn1cc(CN2CCCC(C(=O)c3sccc3C)C2)cn1 (stereo not shown)	-27.3
CC1CC(=S)Nc2ccccc2S1 (stereo not shown)	11.1
CC1(C)Cc2c(cnn2-c2ccc(F)cc2)C(NC(=O)CCN2CCCC2=O)C1 (stereo not shown)	5.01
Cc1cc(O)cc(O)c1C=NCc1ccco1	-8.53
CN1C(=O)c2ccccc2C(C(=O)O)C1c1cccc(F)c1 (stereo not shown)	0.483
CCCN1CCN(C(=O)c2oc3ccccc3c2NC(=O)COc2ccc(OC)cc2)CC1	-79.5
Cc1ccc(-n2nnnc2SCC(=O)NCC2(N3CCCCC3)CCCCC2)c(C)c1	-284
CCCCCCc1cc2cc(C(=O)NCc3ccccc3)c(=N)oc2cc1O	5.76
CCCOC(=O)CCCCCCCCC(O)CN1CCCCC1.Cl (stereo not shown)	-30
CC(=O)Nc1ccc(C(=O)NC(C)c2ccc(-n3ccnc3)cc2)cc1 (stereo not shown)	7.74
O=C(Nc1ccccc1)c1nccn1Cc1ccc(F)cc1	-10.9
CCOC(=O)C1(CCOc2ccccc2)CCN(Cc2ccc(-n3cccn3)cc2)CC1	-84.1
CCOc1ccc(NC(=S)NC(=O)c2cncc(Br)c2)cc1	10.1
O=C(Cc1cccc2ccccc12)NNC(=O)c1cccs1	15.7
CCCN(Cc1ccccc1)C(=S)Nc1ccc(OC(F)F)cc1	-41
O=C(CCCN1C(=O)c2ccccc2C1=O)N1CCc2ccccc2C1	-27.2
CCn1c(=O)cc(OCC(=O)NCCCN2CCC(C)CC2)c2ccccc21	-8.39
CCCCCCn1c(CN2CCC(C)CC2)nc2c1c(=O)n(C)c(=O)n2C	-8.75
CC(=O)Nc1c(C(=O)c2ccccc2)oc2ccccc12	-10.3

Structure (SMILES)	hERG current change (%, negative = inhibition) at 10uM [%]
Cl.Fc1cccc(Nc2c3c(nc4ccccc24)CCC3)c1	-68.2
CCOC(=O)C1CCN(Cc2cccc(OCc3ccccc3)c2)CC1.O=C(O)C(=O)O	-43.2
CCCn1c(=O)[nH]c(=O)c2c1nc(-c1ccc(C(F)(F)F)cc1)n2CCOC	-4.45
COc1ccc(CN2CCC(CNC(=O)NC3CCCCC3)CC2)cc1	-67.7
CCCCC(c1nnnn1C1CCCC1)N1CCN(C2CCCCC2)CC1 (stereo not shown)	-69.8
O=C(OCC(=O)N1CCN(c2ccccc2)CC1)c1cc(Br)ccc1Cl	-25.3
CN(C)CCCNCCCCNC(=O)/C=N/O	0.266
Cc1ccc(S(=O)(=O)N2CCN(C3CC(=O)N(CCc4ccccc4)C3=O)CC2)cc1C (stereo not shown)	-27.7
Cc1ccc(-n2c3c(cc(C(=O)NCc4ccco4)c2=O)C(=O)CCC3)cc1	-53.8
COc1cccc(-c2nc(C(=O)NCC3CCCO3)cc3c2[nH]c2ccccc23)c1 (stereo not shown)	-26.4
CCOC(=O)N1CCN(c2c(NC3CCN(Cc4ccccc4)CC3)c(=O)c2=O)CC1	7.18
Cc1cc(=O)oc(C)c1C(=O)NCCN(C)Cc1ccccc1	8.33
COc1ccc(NCC(=O)N/N=C/c2cc([N+](=O)[O-])ccc2N2CCCC2)cc1	-7.82
COc1cc(/C=N/NC(=O)c2cc(C)n(-c3ccc(F)cc3)c2C)cc(OC)c1O	-13.4
c1ccc(-c2cn(C[C@H]3CC[C@@H]([C@@H]4CC[C@H](Cn5cc(-c6ccccc6)nn5)O4)O3)nn2)cc1	-23.8
CC1CCCCN1CC(=O)Nc1ccc(N2CCCCCC2)cc1.O=C(O)C(=O)O (stereo not shown)	-13.2
O=C(NCc1cccc(Br)c1)c1cc(-c2ccccc2)nn1CC1CC(c2cccc([N+](=O)[O-])c2)=NO1 (stereo not shown)	-0.929
O=c1[nH]c(Cl)ccc1CN1CCOCC1	14.5
CN1C(c2ccc(F)cc2)=CS/C1=C(\C#N)c1nnc2n1-c1ccccc1SC2	-45.5
O=C(CCC(=O)N1CCOc2ccccc21)N1CCN(c2ccccc2)CC1	-70
CC(NC(=O)c1ccco1)C12CC3CC(CC(C3)C1)C2 (stereo not shown)	-50.1
O=C(/C=C/c1ccccc1)NC1CCS(=O)(=O)C1 (stereo not shown)	18.1

Structure (SMILES)	hERG current change (%, negative = inhibition) at 10uM [%]
O=C(/C=C/c1ccccc1Cl)Nc1ccc(-c2nnc3n2CCCCC3)cc1	-6.47
Brc1ccc([C@H]2CN3CCSC3=N2)cc1.O=C(O)C(=O)O	-35.7
Br.FC(F)Oc1ccc(-c2csc(NNC3=NCCCCC3)n2)cc1	-47.5
Cc1ccc(C(=O)O/N=C(\N)c2nonc2N)cc1	-8.67
Cc1ccccc1C(C(=O)NC1CCCCC1)N(C(=O)CNC(=O)c1ccco1)c1cccnc1 (stereo not shown)	6.3
CN(C)C1=NCCN1CCc1ccc(F)cc1	-9.03
CCCCc1cc(=O)oc2cc(C)cc(O)c12	-17.2
CC(Sc1nncn1C)C(=O)NCc1ccc2c(c1)OCO2 (stereo not shown)	34.9
COc1ccc(-n2cc(CNCCCn3ccnc3)c(-c3cccc(F)c3)n2)cc1	-75.2
Cc1ccccc1N=C1SCCN1C(=O)CN1C(=O)NC2(CCCC2)C1=O	-21.7
CN(CC(=O)Nc1ccc2c(c1)OCO2)S(=O)(=O)c1cccs1	-26.9
Cc1ccc(OCC(=O)N(C)CC(=O)Nc2ccccc2Cl)c([N+](=O)[O-])n1	-16.7
COc1cc(NC(=O)CSc2nnc3c(C)cc4c(C)ccc(C)c4n23)c(C(=O)O)cc1OC	27.1
O=C1NC(Nc2nc3ccccc3s2)(C(F)(F)F)C(=O)N1C1CCCCC1 (stereo not shown)	-6.17
Cn1c(=O)n(C)c2cc([N+](=O)[O-])c(N3CCN(C(=O)c4ccccc4)CC3)cc21	-36.1
COc1ccc(-c2nn(-c3ccccc3)cc2CO)cc1	4.56
CCc1ccccc1N1CN(Cc2cccnc2)CNC1=S	3.35
Cc1ccc(S(=O)(=O)N(C)C)cc1NC(=O)COC(=O)CC1CCCC1	-74.2
COc1ccccc1Nc1c2c(nc3ccc(N)cc13)CCCC2	-72.4
Cc1ccc(C(=O)Nc2ccc3c(c2)OCO3)cc1Cl	19.7
